# Measured values from paper PMC7862700, “An all-to-all approach to the identification of sequence-specific readers for epigenetic DNA modifications on cytosine”.
# Legend:
# Test in all cases: DAPPL (digital affinity profiling via proximity ligation, sequencing); 10 mM Tris-HCl pH 7.5, 50 mM NaCl, 1 mM DTT, 4% glycerol, room temperature, 30 min; GST-TFs on glutathione beads, 16-mer random dsDNA library, 0.1% formaldehyde crosslink after washing; high values mean tight binding
# FLI1 = target: T1, FLI1 (Homo sapiens, UniProt Q01543 1-452); details: protein: recombinant; tags: N-terminal GST; dsDNA, one strand shown
# T1 sequence: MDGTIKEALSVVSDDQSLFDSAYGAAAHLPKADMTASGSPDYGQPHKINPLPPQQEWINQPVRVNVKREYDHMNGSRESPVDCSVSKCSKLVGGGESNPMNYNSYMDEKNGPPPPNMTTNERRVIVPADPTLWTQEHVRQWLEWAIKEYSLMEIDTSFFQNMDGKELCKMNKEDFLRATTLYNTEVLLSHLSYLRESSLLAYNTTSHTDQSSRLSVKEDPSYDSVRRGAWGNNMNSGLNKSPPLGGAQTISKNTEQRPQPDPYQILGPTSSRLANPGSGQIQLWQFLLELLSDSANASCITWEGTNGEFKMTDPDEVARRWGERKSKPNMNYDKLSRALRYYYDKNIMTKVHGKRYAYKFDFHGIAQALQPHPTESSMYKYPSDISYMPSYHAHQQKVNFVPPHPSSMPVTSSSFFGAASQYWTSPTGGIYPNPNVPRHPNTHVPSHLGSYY
# How it was run: (§1)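 GST fusions of human transcription factors were expressed in yeast and captured with glutathione beads. Once given DNA barcodes and pooled alongside a tag-only sample, they were incubated for 30 min at room temperature with 200 nmole of a random double-stranded 16-mer DNA library in Tris/NaCl/DTT/glycerol buffer, then washed, crosslinked (0.1% formaldehyde), proximity-ligated, PCR-amplified and sequenced on an Illumina NextSeq500. The binding signal of each hexamer is its read frequency for a factor divided by its frequency for the tag-only sample.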
# ELK1 = target: T2, ELK1 (Homo sapiens, UniProt P19419 1-428); details: protein: recombinant; tags: N-terminal GST; dsDNA, one strand shown
# T2 sequence: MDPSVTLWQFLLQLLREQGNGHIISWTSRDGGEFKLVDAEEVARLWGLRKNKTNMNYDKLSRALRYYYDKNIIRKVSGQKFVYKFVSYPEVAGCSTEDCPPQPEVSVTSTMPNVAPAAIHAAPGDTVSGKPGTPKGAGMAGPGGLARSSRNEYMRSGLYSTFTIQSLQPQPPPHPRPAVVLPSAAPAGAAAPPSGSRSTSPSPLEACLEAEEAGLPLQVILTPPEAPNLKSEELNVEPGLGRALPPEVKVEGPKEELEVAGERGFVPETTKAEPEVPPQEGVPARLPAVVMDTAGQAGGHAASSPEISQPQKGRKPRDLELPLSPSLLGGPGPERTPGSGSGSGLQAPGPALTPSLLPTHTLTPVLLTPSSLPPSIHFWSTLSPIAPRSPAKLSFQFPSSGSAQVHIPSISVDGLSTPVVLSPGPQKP
# How it was run: as §1
# GABPA = target: T3, GABPA (Homo sapiens, UniProt Q06546 1-454); details: protein: recombinant; tags: N-terminal GST; dsDNA, one strand shown
# T3 sequence: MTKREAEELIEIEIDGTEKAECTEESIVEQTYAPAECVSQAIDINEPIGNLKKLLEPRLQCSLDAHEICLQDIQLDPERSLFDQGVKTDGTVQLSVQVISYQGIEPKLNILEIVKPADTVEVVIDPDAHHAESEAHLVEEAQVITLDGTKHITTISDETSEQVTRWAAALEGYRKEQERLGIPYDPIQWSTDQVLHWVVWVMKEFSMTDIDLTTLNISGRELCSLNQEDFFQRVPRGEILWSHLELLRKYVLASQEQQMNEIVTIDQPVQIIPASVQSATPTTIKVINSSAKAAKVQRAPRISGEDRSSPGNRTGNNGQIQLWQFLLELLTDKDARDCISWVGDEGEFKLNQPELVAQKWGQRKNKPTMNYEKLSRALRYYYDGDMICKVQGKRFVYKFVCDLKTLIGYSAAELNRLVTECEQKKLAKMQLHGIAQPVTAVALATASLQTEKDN
# How it was run: as §1
# ERG = target: T4, ERG (Homo sapiens, UniProt P11308 1-479); details: protein: recombinant; tags: N-terminal GST; dsDNA, one strand shown
# T4 sequence: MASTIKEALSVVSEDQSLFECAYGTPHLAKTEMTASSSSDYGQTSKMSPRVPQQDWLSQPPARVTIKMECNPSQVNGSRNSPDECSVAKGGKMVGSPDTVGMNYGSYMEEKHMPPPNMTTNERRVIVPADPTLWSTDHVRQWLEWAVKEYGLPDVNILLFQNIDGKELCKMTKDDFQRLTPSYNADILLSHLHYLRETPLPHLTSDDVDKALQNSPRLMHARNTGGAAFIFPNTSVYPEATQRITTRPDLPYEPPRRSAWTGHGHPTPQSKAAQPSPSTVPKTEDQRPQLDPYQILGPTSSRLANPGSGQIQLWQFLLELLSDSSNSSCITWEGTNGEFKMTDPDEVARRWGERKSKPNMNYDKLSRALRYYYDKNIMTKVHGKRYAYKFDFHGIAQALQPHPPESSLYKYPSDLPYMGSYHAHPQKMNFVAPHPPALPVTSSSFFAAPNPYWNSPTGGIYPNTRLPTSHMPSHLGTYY
# How it was run: as §1
# ELF1 = ELF1 (Homo sapiens, UniProt P32519 1-619); details: protein: recombinant; tags: N-terminal GST; dsDNA, one strand shown
# Sequence of ELF1 (P32519 whole entry): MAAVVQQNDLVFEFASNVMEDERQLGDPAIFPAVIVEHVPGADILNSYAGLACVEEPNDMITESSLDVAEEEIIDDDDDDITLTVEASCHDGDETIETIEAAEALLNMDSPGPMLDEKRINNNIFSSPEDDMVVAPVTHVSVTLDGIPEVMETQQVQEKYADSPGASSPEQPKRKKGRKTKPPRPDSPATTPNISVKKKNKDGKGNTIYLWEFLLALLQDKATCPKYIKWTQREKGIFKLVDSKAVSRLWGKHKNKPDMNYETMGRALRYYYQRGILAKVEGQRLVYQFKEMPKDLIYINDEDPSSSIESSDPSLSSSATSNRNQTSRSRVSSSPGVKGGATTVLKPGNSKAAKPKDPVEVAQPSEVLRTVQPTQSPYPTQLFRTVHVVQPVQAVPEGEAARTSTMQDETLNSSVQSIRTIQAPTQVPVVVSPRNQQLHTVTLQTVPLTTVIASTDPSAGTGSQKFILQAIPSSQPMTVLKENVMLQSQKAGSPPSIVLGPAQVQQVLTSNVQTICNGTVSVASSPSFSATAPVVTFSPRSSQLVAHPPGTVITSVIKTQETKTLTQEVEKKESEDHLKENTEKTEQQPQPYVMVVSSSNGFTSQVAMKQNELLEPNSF
# How it was run: as §1
# EHF = target: T5, EHF (Homo sapiens, UniProt Q9NZC4 1-300); details: protein: recombinant; tags: N-terminal GST; dsDNA, one strand shown
# T5 sequence: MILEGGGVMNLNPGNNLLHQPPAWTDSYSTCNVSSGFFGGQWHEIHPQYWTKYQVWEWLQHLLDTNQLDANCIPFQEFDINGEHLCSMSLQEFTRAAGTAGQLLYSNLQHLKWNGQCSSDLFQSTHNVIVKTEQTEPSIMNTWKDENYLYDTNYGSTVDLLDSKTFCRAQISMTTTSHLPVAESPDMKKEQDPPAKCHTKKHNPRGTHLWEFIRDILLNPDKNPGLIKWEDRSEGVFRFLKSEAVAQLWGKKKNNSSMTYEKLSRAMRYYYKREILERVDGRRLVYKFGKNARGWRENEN
# How it was run: as §1
# SPI1 = SPI1 (Homo sapiens, UniProt P17947 1-270); details: protein: recombinant; tags: N-terminal GST; dsDNA, one strand shown
# How it was run: as §1
# SPIB = SPIB (Homo sapiens, UniProt Q01892 1-262); details: protein: recombinant; tags: N-terminal GST; dsDNA, one strand shown
# Sequence of SPIB (Q01892 whole entry): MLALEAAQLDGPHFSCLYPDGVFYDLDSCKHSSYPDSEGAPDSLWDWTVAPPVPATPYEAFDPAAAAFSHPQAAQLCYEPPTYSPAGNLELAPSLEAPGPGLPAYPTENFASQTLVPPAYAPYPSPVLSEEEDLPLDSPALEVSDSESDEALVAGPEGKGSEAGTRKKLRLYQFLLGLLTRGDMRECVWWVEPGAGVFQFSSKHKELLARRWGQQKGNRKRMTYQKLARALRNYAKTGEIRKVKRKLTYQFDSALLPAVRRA
# How it was run: as §1
# ELK3 = target: T6, ELK3 (Homo sapiens, UniProt P41970 1-407); details: protein: recombinant; tags: N-terminal GST; dsDNA, one strand shown
# T6 sequence: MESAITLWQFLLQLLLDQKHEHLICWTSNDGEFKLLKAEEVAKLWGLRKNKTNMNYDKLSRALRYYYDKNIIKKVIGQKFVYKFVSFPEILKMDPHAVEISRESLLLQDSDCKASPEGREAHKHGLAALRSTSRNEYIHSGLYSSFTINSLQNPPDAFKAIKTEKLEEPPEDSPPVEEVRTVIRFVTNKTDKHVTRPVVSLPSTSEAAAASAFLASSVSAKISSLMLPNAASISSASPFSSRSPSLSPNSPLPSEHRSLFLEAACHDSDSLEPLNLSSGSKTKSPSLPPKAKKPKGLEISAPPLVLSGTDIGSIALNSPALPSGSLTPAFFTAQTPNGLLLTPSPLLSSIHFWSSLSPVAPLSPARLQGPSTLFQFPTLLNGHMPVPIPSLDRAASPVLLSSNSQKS
# How it was run: as §1
# FEV = target: T7, FEV (Homo sapiens, UniProt Q99581 1-238); details: protein: recombinant; tags: N-terminal GST; dsDNA, one strand shown
# T7 sequence: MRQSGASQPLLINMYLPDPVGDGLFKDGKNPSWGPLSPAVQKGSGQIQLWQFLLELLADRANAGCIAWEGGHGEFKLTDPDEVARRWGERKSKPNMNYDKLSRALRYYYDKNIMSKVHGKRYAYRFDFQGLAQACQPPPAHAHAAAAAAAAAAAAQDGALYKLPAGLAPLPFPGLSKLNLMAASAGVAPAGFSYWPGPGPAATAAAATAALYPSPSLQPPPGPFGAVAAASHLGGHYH
# How it was run: as §1
# ETV5 = ETV5 (Homo sapiens, UniProt P41161 1-510); details: protein: recombinant; tags: N-terminal GST; dsDNA, one strand shown
# Sequence of ETV5 (P41161 whole entry): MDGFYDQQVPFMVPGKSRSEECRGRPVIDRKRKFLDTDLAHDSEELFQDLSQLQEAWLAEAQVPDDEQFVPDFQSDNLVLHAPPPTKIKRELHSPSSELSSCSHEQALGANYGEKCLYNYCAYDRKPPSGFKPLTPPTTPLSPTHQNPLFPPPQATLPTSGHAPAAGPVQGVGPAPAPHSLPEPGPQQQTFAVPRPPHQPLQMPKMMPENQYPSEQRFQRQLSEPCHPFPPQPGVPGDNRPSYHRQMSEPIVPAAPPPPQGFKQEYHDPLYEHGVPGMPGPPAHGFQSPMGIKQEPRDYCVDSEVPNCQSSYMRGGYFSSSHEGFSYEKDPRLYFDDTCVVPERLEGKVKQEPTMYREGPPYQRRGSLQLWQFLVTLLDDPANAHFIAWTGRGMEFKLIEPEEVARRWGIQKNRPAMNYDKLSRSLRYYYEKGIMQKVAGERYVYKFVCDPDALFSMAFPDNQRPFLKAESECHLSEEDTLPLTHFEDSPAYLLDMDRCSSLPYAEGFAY
# How it was run: as §1
# HSF1 = HSF1 (Homo sapiens, UniProt Q00613 1-529); details: protein: recombinant; tags: N-terminal GST; chain copies: 3; dsDNA, one strand shown
# Sequence of HSF1 (Q00613 whole entry): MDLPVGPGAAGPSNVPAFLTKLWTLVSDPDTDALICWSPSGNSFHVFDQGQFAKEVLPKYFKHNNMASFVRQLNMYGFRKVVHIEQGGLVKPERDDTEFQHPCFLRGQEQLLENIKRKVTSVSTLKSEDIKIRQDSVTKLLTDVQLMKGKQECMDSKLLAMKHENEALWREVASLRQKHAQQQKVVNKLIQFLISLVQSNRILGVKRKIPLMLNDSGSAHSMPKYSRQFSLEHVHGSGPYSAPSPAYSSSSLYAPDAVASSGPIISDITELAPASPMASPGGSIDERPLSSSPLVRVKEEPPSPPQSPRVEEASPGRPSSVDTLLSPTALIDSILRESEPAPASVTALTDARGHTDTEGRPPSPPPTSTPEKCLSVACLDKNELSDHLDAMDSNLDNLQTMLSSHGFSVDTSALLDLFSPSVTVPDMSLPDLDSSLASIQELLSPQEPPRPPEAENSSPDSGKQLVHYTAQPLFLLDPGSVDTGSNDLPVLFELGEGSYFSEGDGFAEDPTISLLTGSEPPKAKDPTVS
# How it was run: as §1
# SPIC = target: T8, SPIC (Homo sapiens, UniProt Q8N5J4 1-248); details: protein: recombinant; tags: N-terminal GST; dsDNA, one strand shown
# T8 sequence: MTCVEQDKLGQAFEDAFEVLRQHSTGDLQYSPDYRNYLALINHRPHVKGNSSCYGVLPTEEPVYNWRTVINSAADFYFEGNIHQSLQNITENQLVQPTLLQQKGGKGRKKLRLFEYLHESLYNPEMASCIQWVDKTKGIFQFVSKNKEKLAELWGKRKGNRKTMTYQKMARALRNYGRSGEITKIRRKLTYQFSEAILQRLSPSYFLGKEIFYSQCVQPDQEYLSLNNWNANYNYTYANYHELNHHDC
# How it was run: as §1
# ELF4 = ELF4 (Homo sapiens, UniProt Q99607 1-663); details: protein: recombinant; tags: N-terminal GST; dsDNA, one strand shown
# Sequence of ELF4 (Q99607 whole entry): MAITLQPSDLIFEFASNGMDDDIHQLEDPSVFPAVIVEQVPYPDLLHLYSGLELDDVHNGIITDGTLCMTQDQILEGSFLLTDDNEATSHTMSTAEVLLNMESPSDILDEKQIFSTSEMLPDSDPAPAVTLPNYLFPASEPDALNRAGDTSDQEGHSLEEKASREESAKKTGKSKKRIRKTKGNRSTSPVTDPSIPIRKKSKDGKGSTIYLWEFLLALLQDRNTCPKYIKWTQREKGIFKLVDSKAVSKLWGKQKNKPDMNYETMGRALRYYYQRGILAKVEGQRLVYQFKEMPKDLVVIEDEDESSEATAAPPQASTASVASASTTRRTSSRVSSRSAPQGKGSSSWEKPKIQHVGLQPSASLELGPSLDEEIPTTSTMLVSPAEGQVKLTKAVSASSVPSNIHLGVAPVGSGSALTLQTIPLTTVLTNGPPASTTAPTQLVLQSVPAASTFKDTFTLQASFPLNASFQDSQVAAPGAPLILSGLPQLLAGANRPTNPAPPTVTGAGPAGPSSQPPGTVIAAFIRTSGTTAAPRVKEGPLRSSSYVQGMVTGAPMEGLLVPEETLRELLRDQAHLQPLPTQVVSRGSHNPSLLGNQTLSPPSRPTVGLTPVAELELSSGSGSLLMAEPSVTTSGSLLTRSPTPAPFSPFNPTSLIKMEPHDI
# How it was run: as §1
# ELK4 = target: T9, ELK4 (Homo sapiens, UniProt P28324-2 1-405); details: protein: recombinant; tags: N-terminal GST; dsDNA, one strand shown
# T9 sequence: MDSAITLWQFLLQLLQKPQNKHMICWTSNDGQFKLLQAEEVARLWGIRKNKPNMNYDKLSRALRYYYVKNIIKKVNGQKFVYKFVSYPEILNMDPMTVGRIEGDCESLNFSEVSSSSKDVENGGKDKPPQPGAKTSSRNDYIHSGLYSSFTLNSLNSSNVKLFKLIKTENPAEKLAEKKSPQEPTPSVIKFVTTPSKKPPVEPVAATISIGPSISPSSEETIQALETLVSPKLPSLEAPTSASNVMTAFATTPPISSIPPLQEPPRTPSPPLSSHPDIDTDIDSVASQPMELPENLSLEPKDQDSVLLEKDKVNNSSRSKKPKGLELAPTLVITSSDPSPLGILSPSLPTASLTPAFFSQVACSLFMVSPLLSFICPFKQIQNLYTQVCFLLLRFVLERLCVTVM
# How it was run: as §1
# ETV2 = target: T10, ETV2 (Homo sapiens, UniProt O00321 1-342); details: protein: recombinant; tags: N-terminal GST; dsDNA, one strand shown
# T10 sequence: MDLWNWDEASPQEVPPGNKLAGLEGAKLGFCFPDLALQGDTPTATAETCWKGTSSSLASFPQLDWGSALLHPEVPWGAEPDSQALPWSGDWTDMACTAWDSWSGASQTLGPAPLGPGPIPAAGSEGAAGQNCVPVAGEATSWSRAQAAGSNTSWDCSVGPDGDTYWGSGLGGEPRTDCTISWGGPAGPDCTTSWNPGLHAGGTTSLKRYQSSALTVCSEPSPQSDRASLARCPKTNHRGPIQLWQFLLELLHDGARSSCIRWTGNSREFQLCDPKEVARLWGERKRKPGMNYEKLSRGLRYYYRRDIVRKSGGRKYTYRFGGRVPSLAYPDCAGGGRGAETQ
# How it was run: as §1
# ELF3 = target: T11, ELF3 (Homo sapiens, UniProt P78545 1-371); details: protein: recombinant; tags: N-terminal GST; dsDNA, one strand shown
# T11 sequence: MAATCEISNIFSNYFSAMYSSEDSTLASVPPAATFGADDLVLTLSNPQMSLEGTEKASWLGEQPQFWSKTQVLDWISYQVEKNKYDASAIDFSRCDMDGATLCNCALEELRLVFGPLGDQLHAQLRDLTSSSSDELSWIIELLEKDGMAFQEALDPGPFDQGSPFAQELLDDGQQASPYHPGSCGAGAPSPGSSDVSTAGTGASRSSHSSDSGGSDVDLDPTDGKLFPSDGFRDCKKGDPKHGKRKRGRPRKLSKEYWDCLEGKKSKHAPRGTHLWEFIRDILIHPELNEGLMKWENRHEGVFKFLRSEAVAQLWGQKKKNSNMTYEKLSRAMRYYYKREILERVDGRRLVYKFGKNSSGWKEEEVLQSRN
# How it was run: as §1
# CRX = CRX (Homo sapiens, UniProt O43186 1-299); details: protein: recombinant; tags: N-terminal GST; dsDNA, one strand shown
# Sequence of CRX (O43186 whole entry): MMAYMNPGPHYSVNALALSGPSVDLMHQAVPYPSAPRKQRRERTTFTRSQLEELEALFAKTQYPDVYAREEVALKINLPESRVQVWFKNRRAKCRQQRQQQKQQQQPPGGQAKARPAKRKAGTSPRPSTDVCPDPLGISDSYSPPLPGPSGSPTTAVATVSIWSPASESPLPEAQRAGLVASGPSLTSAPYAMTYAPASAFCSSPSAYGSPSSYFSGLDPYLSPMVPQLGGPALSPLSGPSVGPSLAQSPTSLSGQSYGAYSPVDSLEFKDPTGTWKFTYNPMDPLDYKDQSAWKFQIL
# How it was run: as §1
# ETV1 = ETV1 (Homo sapiens, UniProt P50549 1-477); details: protein: recombinant; tags: N-terminal GST; dsDNA, one strand shown
# Sequence of ETV1 (P50549 whole entry): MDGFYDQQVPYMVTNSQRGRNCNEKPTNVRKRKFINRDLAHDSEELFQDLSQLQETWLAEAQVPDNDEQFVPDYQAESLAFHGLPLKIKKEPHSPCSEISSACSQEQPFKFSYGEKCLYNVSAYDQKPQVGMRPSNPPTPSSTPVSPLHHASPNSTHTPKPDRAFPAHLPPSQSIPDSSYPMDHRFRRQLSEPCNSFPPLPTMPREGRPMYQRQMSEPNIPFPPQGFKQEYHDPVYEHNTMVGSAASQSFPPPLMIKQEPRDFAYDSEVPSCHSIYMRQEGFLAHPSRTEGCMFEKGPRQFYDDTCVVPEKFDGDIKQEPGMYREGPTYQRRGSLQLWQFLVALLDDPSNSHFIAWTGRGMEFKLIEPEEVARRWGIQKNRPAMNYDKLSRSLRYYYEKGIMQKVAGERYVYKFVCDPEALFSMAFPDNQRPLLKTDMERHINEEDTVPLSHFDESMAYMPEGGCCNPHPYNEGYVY
# How it was run: as §1
sequence,measurement,setting,value
GATTTT,binding signal,FLI1,"1.16 fold enrichment (6-mer frequency, TF over GST control)"
same,binding signal,ELK1,"1.15 fold enrichment (6-mer frequency, TF over GST control)"
same,binding signal,GABPA,"1.21 fold enrichment (6-mer frequency, TF over GST control)"
same,binding signal,ERG,"1.12 fold enrichment (6-mer frequency, TF over GST control)"
same,binding signal,ELF1,"1.12 fold enrichment (6-mer frequency, TF over GST control)"
same,binding signal,EHF,"1.18 fold enrichment (6-mer frequency, TF over GST control)"
same,binding signal,SPI1,"1.12 fold enrichment (6-mer frequency, TF over GST control)"
same,binding signal,SPIB,"1.12 fold enrichment (6-mer frequency, TF over GST control)"
same,binding signal,ELK3,"1.07 fold enrichment (6-mer frequency, TF over GST control)"
same,binding signal,FEV,"1.09 fold enrichment (6-mer frequency, TF over GST control)"
same,binding signal,ETV5,"1.1 fold enrichment (6-mer frequency, TF over GST control)"
same,binding signal,HSF1,"1.45 fold enrichment (6-mer frequency, TF over GST control)"
same,binding signal,SPIC,"1.14 fold enrichment (6-mer frequency, TF over GST control)"
same,binding signal,ELF4,"1.15 fold enrichment (6-mer frequency, TF over GST control)"
same,binding signal,ELK4,"1.24 fold enrichment (6-mer frequency, TF over GST control)"
same,binding signal,ETV2,"1.12 fold enrichment (6-mer frequency, TF over GST control)"
same,binding signal,ELF3,"1.14 fold enrichment (6-mer frequency, TF over GST control)"
same,binding signal,CRX,"1.72 fold enrichment (6-mer frequency, TF over GST control)"
same,binding signal,ETV1,"1.17 fold enrichment (6-mer frequency, TF over GST control)"
